The values below come from PubChem BioAssay (NCI).

About 83,000 compounds went through this panel and 20% of them were active in at least one assay; those are over-represented in the sample as a whole.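 Compound tested at a single concentration for 48 hours in 96-well plates; a percent growth value below 10 was scored as active.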 Values without a mark were called inactive. Activity calls are given as the source filed them.

Test systems include SR leukemia; OVCAR-8 ovarian; OVCAR-5 ovarian; OVCAR-4 ovarian; SK-OV-3 ovarian; IGROV1 ovarian; HS 578T breast; NCI/ADR-RES ovarian; T-47D breast; BT-549 breast; MDA-MB-435 melanoma; SW-620 colon; MCF7 breast; HCT-116 colon; HCC-2998 colon; KM12 colon; OVCAR-3 ovarian; RPMI-8226 leukemia.
Holding throughout (assay): NCI-60 one-dose screen, 48 h (100 = growth as untreated, 0 = no growth, -100 = all killed)
Holding throughout (settings): 10 µM unless noted

Turning to `FC(F)(F)c1cc(Nc2cccc(Oc3ccc(NC4=NCCN4)nc3)c2)ccc1Cl`, the growth was -28.1% (active) in the experiment with SR leukemia; 30.8% in the experiment with OVCAR-8 ovarian; 3.8% (active) with OVCAR-5 ovarian; 28.2% with OVCAR-4 ovarian; 71% in the experiment with SK-OV-3 ovarian; -1.17% (active) in the experiment with IGROV1 ovarian. In addition, the growth in the experiment with HS 578T breast is 39.7%; with NCI/ADR-RES ovarian, -10.6% (active); in the experiment with T-47D breast, 23.4%; in the experiment with BT-549 breast, 44.7%; with MDA-MB-435 melanoma, -40% (active); with SW-620 colon it was -75.8% (active). In addition, the growth was -42.5% (active) in the experiment with MCF7 breast, -48.5% (active) with HCT-116 colon, -58% (active) with HCC-2998 colon and -60.4% (active) in the experiment on KM12 colon.
In the case of `CCN1CCN(Cc2ccc(C(=O)Nc3ccc(C)c(Oc4ccc(-c5[nH]nc6ncnc(N)c56)cc4)c3)cc2C(F)(F)F)CC1`, the growth in the experiment with SR leukemia is 11.3%; in the experiment with OVCAR-5 ovarian, 94.9%; with OVCAR-4 ovarian, 87%; in the experiment on SK-OV-3 ovarian it was 99.8%; with IGROV1 ovarian, 82.1%; in the experiment with OVCAR-3 ovarian it was 116%. Also, the growth in the experiment with HS 578T breast is 64.9%; in the experiment on NCI/ADR-RES ovarian, 67.2%; with T-47D breast, 100%; in the experiment on BT-549 breast, 109%; in the experiment with MDA-MB-435 melanoma it was 82%; in the experiment on SW-620 colon it was 115%. Also, the growth in the experiment on MCF7 breast is 70.6%; in the experiment with HCT-116 colon, 67%; with HCC-2998 colon, 117%; in the experiment with KM12 colon, 21.2%.
Consider `Clc1nc2ccccc2nc1-c1nnc(C2CCCCC2)o1`, for which the growth was 95.4% with RPMI-8226 leukemia; 101% in the experiment on OVCAR-8 ovarian; 107% with OVCAR-5 ovarian; 98% in the experiment on OVCAR-4 ovarian; 102% with SK-OV-3 ovarian; 101% in the experiment with IGROV1 ovarian. The growth is 92.8% in the experiment on HS 578T breast; 107% in the experiment with NCI/ADR-RES ovarian; 86% in the experiment on T-47D breast; 138% in the experiment with BT-549 breast; 99.1% in the experiment on MDA-MB-435 melanoma; 97.2% in the experiment with SW-620 colon. The growth in the experiment with MCF7 breast is 37.4%; with HCT-116 colon, 101%; in the experiment with HCC-2998 colon it was 104%; in the experiment on KM12 colon, 94.1%.
In the case of `Cc1ccc2sc3c(c2c1)OC(N)=C(C#N)C3c1ccc(Cl)cc1` (configuration not stated), the growth is 93.2% with RPMI-8226 leukemia; 96.7% in the experiment on OVCAR-8 ovarian; 93.4% in the experiment on OVCAR-5 ovarian; 91.1% in the experiment on OVCAR-4 ovarian; 85.7% in the experiment on SK-OV-3 ovarian; 65.2% in the experiment with IGROV1 ovarian. Also, the growth is 78.3% in the experiment on HS 578T breast; 76.2% in the experiment on NCI/ADR-RES ovarian; 56.6% with T-47D breast; 26.3% with BT-549 breast; -10.7% (active) in the experiment on MDA-MB-435 melanoma; 63.4% with SW-620 colon. In addition, the growth in the experiment on MCF7 breast is 13.8%; in the experiment with HCT-116 colon, 88%; in the experiment with HCC-2998 colon it was 84.8%; in the experiment on KM12 colon, 45.5%.
As to `CS(=O)(=O)Nc1cc(-c2ccc3ncc(C#N)c(NCc4ccccc4O)c3c2)cnc1Cl`, the growth in the experiment with SR leukemia is 6.89% (active); with OVCAR-8 ovarian, 8.27% (active); in the experiment with OVCAR-5 ovarian, 21.7%; with OVCAR-4 ovarian it was 14.1%; in the experiment on SK-OV-3 ovarian it was -5.88% (active); in the experiment with IGROV1 ovarian, -41.8% (active). The growth in the experiment on OVCAR-3 ovarian is 3.31% (active); in the experiment with HS 578T breast it was -17.9% (active); with NCI/ADR-RES ovarian, 42.4%; with T-47D breast, 13%; with BT-549 breast it was -10% (active); with MDA-MB-435 melanoma, 5.99% (active). The growth was 9.16% (active) in the experiment with SW-620 colon; 1.5% (active) with MCF7 breast; 2.58% (active) in the experiment with HCT-116 colon; -1.75% (active) in the experiment on HCC-2998 colon; 10% with KM12 colon.
For the compound `Cc1ccc(-c2cc3nc(C(Cl)Cl)nc(C)n3n2)cc1`, the growth was 113% with SR leukemia; 102% with OVCAR-8 ovarian; 104% in the experiment with OVCAR-5 ovarian; 118% with OVCAR-4 ovarian; 84.2% in the experiment on SK-OV-3 ovarian; 72.2% in the experiment on IGROV1 ovarian. Further, the growth was 104% in the experiment on OVCAR-3 ovarian; 107% in the experiment with HS 578T breast; 110% with NCI/ADR-RES ovarian; 94.6% in the experiment with T-47D breast; 115% with BT-549 breast; 110% in the experiment on MDA-MB-435 melanoma. In addition, the growth in the experiment with SW-620 colon is 107%; with MCF7 breast it was 88.3%; in the experiment with HCT-116 colon it was 108%; in the experiment with HCC-2998 colon, 115%; in the experiment with KM12 colon it was 99.1%.
`COc1cc(OC)cc(C(=O)Nc2sc3c(c2C(N)=O)CCC(=O)C3)c1`: the growth is 1.86% (active) in the experiment on RPMI-8226 leukemia; 48.3% in the experiment with OVCAR-5 ovarian; 9.16% (active) in the experiment on OVCAR-4 ovarian; 106% with SK-OV-3 ovarian; 48.8% with IGROV1 ovarian; 14.8% in the experiment with OVCAR-3 ovarian. In addition, the growth is 23.7% in the experiment with HS 578T breast; 53.9% in the experiment on NCI/ADR-RES ovarian; 7.67% (active) with T-47D breast; 11.1% in the experiment with BT-549 breast; 41.7% in the experiment on MDA-MB-435 melanoma; 18.6% in the experiment with SW-620 colon. Also, the growth in the experiment with MCF7 breast was 24.4%; in the experiment on HCT-116 colon, 7.89% (active); with HCC-2998 colon, 88.3%; with KM12 colon it was 12%.
Take `Cc1cccc2c3c(sc12)C(c1ccc(F)cc1)C(C#N)=C(/N=C/c1ccc(Cl)cc1)O3` (configuration not stated): the growth in the experiment with SR leukemia is 10.5%; with OVCAR-8 ovarian, -3.92% (active); with OVCAR-5 ovarian, 23.5%; in the experiment with OVCAR-4 ovarian, 70%; in the experiment with SK-OV-3 ovarian it was 34.8%; in the experiment with IGROV1 ovarian, 22.5%. The growth is 1.34% (active) in the experiment on HS 578T breast; 2.96% (active) in the experiment with NCI/ADR-RES ovarian; 56.7% in the experiment on T-47D breast; -26.5% (active) in the experiment with BT-549 breast; -12.4% (active) in the experiment with MDA-MB-435 melanoma; 19.6% in the experiment with SW-620 colon. In addition, the growth in the experiment with MCF7 breast was 14.1%; in the experiment with HCT-116 colon, 2.26% (active); in the experiment with HCC-2998 colon, 5.44% (active); in the experiment with KM12 colon, 15.7%.
As for `CN(C)CCCOc1ccc2c(c1)CN(C(=O)c1cc(C(=O)N3Cc4cccc(F)c4C3)ccc1O)C2`, the growth in the experiment with SR leukemia is 96.8%; in the experiment with OVCAR-8 ovarian, 101%; with OVCAR-5 ovarian, 108%; with OVCAR-4 ovarian, 99%; in the experiment on SK-OV-3 ovarian it was 112%; in the experiment on IGROV1 ovarian, 113%. Further, the growth with HS 578T breast was 92.9%; with NCI/ADR-RES ovarian, 107%; in the experiment on T-47D breast, 100%; with BT-549 breast, 125%; with MDA-MB-435 melanoma, 103%; in the experiment with SW-620 colon, 105%. Further, the growth was 83.2% in the experiment with MCF7 breast, 106% with HCT-116 colon, 114% in the experiment on HCC-2998 colon and 106% in the experiment on KM12 colon.
For the compound `C=C(C)[C@@H]1CC[C@]2(COC)CC[C@]3(C)[C@H](CC[C@@H]4[C@@]5(C)CCCNC(C)(C)[C@@H]5CC[C@]43C)[C@@H]12`, the growth with SR leukemia was -54.9% (active); with OVCAR-8 ovarian, 79.2%; in the experiment with OVCAR-5 ovarian, 75.5%; in the experiment with OVCAR-4 ovarian, 28.7%; with SK-OV-3 ovarian, 102%; in the experiment on IGROV1 ovarian it was 37.2%. For the same compound, the growth in the experiment on OVCAR-3 ovarian is 80.9%; with HS 578T breast, 37.8%; in the experiment with NCI/ADR-RES ovarian, 51.3%; with T-47D breast, 54.1%; in the experiment on MDA-MB-435 melanoma, 10.4%; in the experiment with SW-620 colon it was -57.6% (active). Also, the growth in the experiment with MCF7 breast was 7.62% (active); in the experiment with HCT-116 colon, -29.1% (active); with HCC-2998 colon, -29.1% (active); with KM12 colon it was 38.1%.
As for `N/C(=N\C(N)=N\c1nc2ccccc2s1)c1ccc2ccccc2c1`, the growth with SR leukemia is -17.6% (active); in the experiment with OVCAR-8 ovarian, 84.8%; with OVCAR-5 ovarian it was 102%; in the experiment on OVCAR-4 ovarian, 85%; in the experiment with SK-OV-3 ovarian it was 116%; with IGROV1 ovarian, 55.3%. Besides, the growth is 109% in the experiment with OVCAR-3 ovarian; 90.9% with HS 578T breast; 30.3% in the experiment on NCI/ADR-RES ovarian; 79.2% in the experiment with T-47D breast; 88.9% in the experiment with MDA-MB-435 melanoma; 110% with SW-620 colon. Further, the growth in the experiment with MCF7 breast was 79.3%; in the experiment with HCT-116 colon, 63.5%; in the experiment with HCC-2998 colon, 116%; with KM12 colon, 59.5%.
On to `NC(N)=Nc1ccc(Oc2cccc(Nc3ccc(Cl)c(C(F)(F)F)c3)c2)cc1`, for which the growth is -26.4% (active) in the experiment on SR leukemia; 68.6% in the experiment on OVCAR-8 ovarian; 58.8% with OVCAR-5 ovarian; 55.6% with OVCAR-4 ovarian; 82.6% with SK-OV-3 ovarian; 17.2% in the experiment on IGROV1 ovarian. Besides, the growth in the experiment with OVCAR-3 ovarian was 35%; in the experiment with HS 578T breast it was 52%; with NCI/ADR-RES ovarian, 91.6%; in the experiment with T-47D breast it was 35.3%; with BT-549 breast, 77%; in the experiment on MDA-MB-435 melanoma, 32.3%. The growth in the experiment on SW-620 colon was 30.2%; in the experiment on MCF7 breast, 11.3%; with HCT-116 colon, 27.5%; with HCC-2998 colon it was 20.3%; in the experiment on KM12 colon, 7.04% (active).
As for `N#Cc1ccccc1Cn1c2nc(=N)c3ccccc3c-2nc2ccccc21`, the growth in the experiment on RPMI-8226 leukemia was 77.2%; in the experiment on OVCAR-8 ovarian, 66.4%; with OVCAR-5 ovarian, 78.6%; in the experiment with OVCAR-4 ovarian, 29.8%; in the experiment with SK-OV-3 ovarian it was 79.2%; in the experiment with IGROV1 ovarian, 49.6%. In addition, the growth was -5.06% (active) in the experiment on OVCAR-3 ovarian; 97.8% with HS 578T breast; 71.1% in the experiment on NCI/ADR-RES ovarian; 66.8% with T-47D breast; 88% with BT-549 breast; 70% in the experiment on MDA-MB-435 melanoma. In addition, the growth in the experiment on SW-620 colon is 54.6%; in the experiment with MCF7 breast, 34.7%; in the experiment on HCT-116 colon it was 46.9%; in the experiment with HCC-2998 colon, 60.2%; in the experiment on KM12 colon, 60.7%.
